In the library only some 4.8% were active in any assay of this set; here they are far more common.
NF-kB expr up – NF-kB expression increase, human neuronal cells. NF-kB reporter expression; active compounds read high. fold change at 12.5 µM. hit rate 1.6% among 190,000. AID 1239; in the data active = fold change above about 3.3
Hsp70 activator – switches on Hsp70 transcription. hit rate 0.04% among 200,000. HeLa Hsp70 promoter luciferase reporter, luminescence; scaled: vehicle 0, proteasome-inhibitor control 100%. activation, % at 10 µM;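 active = activation above the mean across all tested compounds plus 3 SD, cutoff set per campaign, cut at about 5.5% in these data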;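 also: 100% = MG132 at 30 µM as the positive control and 0% = DMSO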
APP 5UTR inh – APP translation inhibition; SH-SY5Y APP 5'UTR-luciferase reporter, luminescence; inhibition, % at 2 µM; hit rate 0.82% among 190,000; AID 1285;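 active = inhibition above a set limit, derived from the sample mean plus 3 SD, cut at about 45% in these data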
STAT1 act – increases IFN-gamma driven STAT1 reporter signal. NIH 3T3 STAT1-luciferase reporter, luminescence; 100% = IFN-gamma alone, no compound. activation (% of control), % at 5.5 µM. hit rate 2.6% among 200,000. AID 932;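 active = activation above the screen-wide mean activation plus 3 SD, cut at about 130% in these data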;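 also: raw ratio to IFN-gamma control signal so 100% means no change and 0% no light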
APP 5'UTR act – activates APP 5'UTR luciferase reporter | SH-SY5Y APP 5'UTR luciferase reporter, luminescence; zero percent = DMSO vehicle wells | activation, % at 2 µM | hit rate 1% among 190,000;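 active = activation above a set limit, based on mean plus 3 SD of controls, cut at about 140% in these data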
Wee1 degr inh – blocks degradation of human Wee1 kinase; P30291; HeLa Luc-Wee1K328M stability, luciferase luminescence; 100% = proteasome inhibitor MG132 effect; reporter increase, % at 5 µM; hit rate 1.2% among 220,000; AID 1321;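 active = activation above the mean of all tested compounds plus 3 SD, set per screening run, cut at about 8.8% in these data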;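 also: cells exposed to compound for 20 h before luminescence read; 0% = DMSO alone and 100% = MG132 at 30 µM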
Target sequence (P30291 whole entry K328M): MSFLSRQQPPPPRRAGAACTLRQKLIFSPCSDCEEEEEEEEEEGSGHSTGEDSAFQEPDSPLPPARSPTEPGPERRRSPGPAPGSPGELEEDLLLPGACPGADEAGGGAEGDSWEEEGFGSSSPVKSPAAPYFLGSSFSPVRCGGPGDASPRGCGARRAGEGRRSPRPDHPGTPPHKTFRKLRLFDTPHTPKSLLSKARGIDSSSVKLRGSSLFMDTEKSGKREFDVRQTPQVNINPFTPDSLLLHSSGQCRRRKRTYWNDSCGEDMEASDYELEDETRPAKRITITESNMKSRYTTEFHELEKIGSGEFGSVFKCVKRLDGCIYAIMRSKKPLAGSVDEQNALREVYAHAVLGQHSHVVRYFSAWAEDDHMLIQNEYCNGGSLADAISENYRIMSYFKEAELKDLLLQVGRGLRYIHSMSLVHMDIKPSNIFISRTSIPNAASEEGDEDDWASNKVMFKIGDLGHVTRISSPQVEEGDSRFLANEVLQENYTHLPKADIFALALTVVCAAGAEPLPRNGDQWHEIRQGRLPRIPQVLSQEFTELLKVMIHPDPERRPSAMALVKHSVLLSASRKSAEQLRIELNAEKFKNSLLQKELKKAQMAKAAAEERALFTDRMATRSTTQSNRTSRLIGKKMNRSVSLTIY
An asterisk follows results filed as active; . = no result given.

SMILES | NF-kB expr up | Hsp70 activator | APP 5UTR inh | STAT1 act | APP 5'UTR act | Wee1 degr inh
S=C(NC12CC3CC(CC(C3)C1)C2)N1CCCC1 | 0.99 | 0.1 | -12.2 | 101.5 | 12.2 | -2.2
O=C(Nc1ccc(N2CCN(C(=O)c3ccccc3)CC2)c(Cl)c1)c1ccc(Br)o1 | 0.41 | -0.4 | -0.8 | 106.2 | 0.8 | 0.4
Brc1ccc(-c2nc(-c3ccccn3)no2)o1 | 2.73 | -0.1 | -91.8 | 67.0 | 91.8 | -1.5
CC1C(=O)NN=C1C(=O)N/N=C\C(Br)=C\c1ccccc1 (configuration not stated) | 3.09 | -0.3 | -126.7 | 24.1 | 126.7 | -1.2
c1ccc(C2=Nc3ccccc3OC2)cc1 | 4.78* | -0.1 | -12.9 | 131.9* | 12.9 | -0.6
O=C(OCc1nnc(-c2ccc(Cl)cc2)o1)c1ccc(O)cc1 | 1.51 | -0.5 | 4.3 | 118.1 | -4.3 | -3.3
Cc1nc(Nc2nc3ccccc3o2)nc2c1CCC2 | 3.66* | -0.6 | -124.9 | 92.8 | 124.9 | 1.2
Cc1ccc(C(=O)Nc2ccc3c(c2)ncn3C)cc1 | 3.49* | 0.1 | -139.6 | 138.9* | 139.5* | -0.4
N/C(=N\OC(=O)COc1ccc(Br)cc1Cl)c1ccccn1 | 5.59* | -0.2 | -193.0 | 124.6 | 193.0* | 5.2
CCCc1nnc(NC(=O)Cn2c(=O)sc3ccccc32)s1 | 1.29 | -0.3 | 5.7 | 103.2 | -5.7 | -1.3
CCOC(=O)c1sc(NC(=O)c2ccccc2)cc1C | 6.73* | -0.2 | -117.3 | 145.2* | 117.3 | 4.2
CCC(C)c1ccc(NC(=O)c2cccs2)cc1 (configuration not stated) | 10.6* | 0.1 | -149.7 | 129.9* | 149.6* | 0.3
COc1cc(OC)cc(C(=O)Nc2ccc(NC(=O)c3ccco3)c(Cl)c2)c1 | 1.4 | -0.4 | -5.3 | 93.4 | 5.3 | 9.7*
O=C(CN1CCN(c2ccc(O)cc2)CC1)Nc1ccc(SC(F)F)cc1 | 1.72 | -0.3 | -6.7 | 95.4 | 6.7 | 0.0
CC1(C)CC(=NNC(=O)c2n[nH]c3c2CCC3)CC(C)(C)N1 | . | -0.1 | 82.1* | 102.5 | -82.1 | 2.4
O=C(CSc1c[nH]c2ccccc12)NCc1ccc2c(c1)OCO2 | 1.6 | -0.2 | 7.3 | 100.3 | -7.3 | -2.8
COc1ccc(-c2cn3cccc(C)c3n2)cc1F | 6.14* | -0.3 | -117.8 | 145.0* | 117.9 | 3.0
O=C(NNC(=O)C12CC3CC(CC(C3)C1)C2)c1cnccn1 | 0.64 | -0.5 | -0.5 | 97.2 | 0.5 | -0.6
O=C(/C=C/c1ccco1)Nc1ccc2c(c1)OCCO2 | 9.17* | -0.1 | -155.9 | 102.9 | 155.9* | -2.7
COc1cccc(C(=O)Oc2c(CN3CCOCC3)cc(Cl)c3cccnc23)c1 | 4.57* | -0.3 | 37.9 | 101.5 | -37.9 | -0.8
COc1ccc(CNc2ccc(C)c(C)c2)c(OC)c1OC | 1.23 | -0.3 | -39.3 | 89.2 | 39.3 | -0.1
CCN1/C(=C/c2ccc3cc(C)ccc3[n+]2CC)Sc2ccccc21 | 0.17 | 0.7 | 80.6* | 77.0 | -80.6 | -1.9
CCCSc1cc(NCCOC(=O)CCC)c([N+](=O)[O-])c2nonc12 | 1.11 | -0.4 | 11.3 | 106.8 | -11.3 | -1.3
Cc1ccc(N/C=C/C(=O)c2ccc(C)cc2)cc1 | 5.15* | 0.1 | -91.3 | 144.3* | 91.2 | 1.7
CCOc1ccc(C(=O)NC(C(=O)NCC2CCCO2)C(C)C)cc1 (configuration not stated) | . | . | . | . | . | 1.9
SMILES | NF-kB expr up | Hsp70 activator | APP 5UTR inh | STAT1 act | APP 5'UTR act | Wee1 degr inh
CCCCCCOc1ccc(OC(=O)c2ccncc2)cc1 | 9.91* | -0.2 | -2.8 | 96.4 | 2.8 | 1.3
COC(=O)c1ccc(/C=N/NC(=S)NC(C)C)cc1 | . | . | . | . | . | -1.4
Oc1ccc(CNc2ccccc2F)c2cccnc12 | 0.99 | -0.3 | 48.3* | 93.7 | -48.3 | -0.6
Cc1ccc(C(=O)N/C(=C/c2ccccc2)C(=O)NCc2ccncc2)cc1 | . | . | . | . | . | -0.4
Cc1nn(-c2ncc(C(F)(F)F)cc2Cl)c(=O)n1-c1cccc(F)c1 | 1.02 | -0.4 | 9.0 | 98.0 | -9.0 | 4.4
O=S(=O)(c1ccc2c(c1)CCCN2)N1CCCC2CCCCC21 (configuration not stated) | . | . | . | . | . | 1.4
CC(=O)Nc1ccccc1C(F)(F)F | . | . | . | . | . | -0.6
COc1cc(CNn2cnnc2)ccc1OCC(=O)NC1CCCCC1 | 0.97 | -0.1 | 64.4* | 96.2 | -64.4 | 0.7
CC(Cn1cnc2ccccc21)C(=O)O (configuration not stated) | 1.09 | -0.2 | 55.8* | 96.2 | -55.8 | -1.5
CCC1(C(=O)O)NC(c2cccc(OC)c2O)C2C(=O)N(c3ccccc3)C(=O)C21 (configuration not stated) | 1.09 | -0.3 | -10.2 | 104.9 | 10.2 | 2.7
Cn1c(SCC(=O)c2cc3ccccc3o2)nnc1-c1ccccc1 | 1.01 | 0.0 | 9.0 | 104.0 | -9.0 | -2.5
COc1ccc(N2C(=O)C(Cl)=C(Oc3cccc(OC)c3)C2=O)cc1 | 1.39 | -0.1 | 49.3* | 92.5 | -49.3 | 0.3
CC(=O)Nc1cc(C(=O)N2CCc3ccccc3C2)ccc1Sc1ccc(Cl)cc1 | 0.95 | -0.2 | -17.1 | 105.9 | 17.1 | 9.6*
O=C(NC(=S)NCc1cccnc1)c1cc2ccccc2o1 | 1.19 | 0.0 | 14.6 | 104.7 | -14.6 | 0.3
C/C(=N/NC(=O)COc1cc(C)ccc1C(C)C)C(=O)O | 1.13 | -0.3 | 82.1* | 97.9 | -82.1 | 0.3
CCOc1ccc(S(=O)(=O)N2CCN(S(=O)(=O)c3ccc(OCC)cc3)C(C)C2)cc1 (configuration not stated) | 1.18 | -0.3 | 51.6* | 95.1 | -40.0 | 4.3
Cc1ccc2c(c1)N=C(c1ccc(Cl)cc1)CO2 | 3.57* | -0.2 | -72.1 | 147.8* | 72.1 | -0.5
NS(=O)(=O)c1cccc(NC(=O)c2cncc(Br)c2)c1 | . | . | . | . | . | -0.6
Cc1cccc(N2CCN(C(=O)c3ccc4ncsc4c3)CC2)c1C | 1.74 | -0.1 | 79.9* | 112.9 | -79.9 | 3.1
Cc1cc(C)n(-c2nc3ccccc3nc2N2CCN(C(=O)c3ccccc3)CC2)n1 | 0.89 | -0.4 | 6.2 | 90.6 | -6.2 | -1.3
CCOC(=O)c1sc2nc(N3CCOCC3)c3c(c2c1N)CC(C(C)C)OC3 (configuration not stated) | 1.24 | 0.0 | 10.9 | 100.0 | -10.9 | -2.6
COc1ccc(NC(=S)Nc2ccc(N)c([N+](=O)[O-])c2)cc1 | 3.32* | 0.4 | 31.7 | 113.7 | -31.7 | 2.6
O=C(Cc1csc(-c2ccccc2)n1)NCc1ccc(F)cc1 | 0.86 | -0.4 | 2.2 | 95.2 | -2.2 | -2.8
Cc1ccc(-c2cn3cccc(C)c3n2)cc1 | 7.72* | -0.1 | -154.4 | 96.1 | 154.4* | 9.8*
Cc1ccc2nc(SC(C)C(=O)N3CCOCC3)[nH]c2c1 (configuration not stated) | 2.22 | 0.1 | -56.0 | 145.8* | 56.0 | -2.8
